Data published in ChEMBL document CHEMBL3988442, “University of Dundee, Small-Polar-MMV Screening Library” (2021).
For some of these results: Potency and affinity values are given separately.

What was measured:
Parameters in all cases: scale not given: direction of the effect not stated beside the values
[1] = target: Protein translocase subunit SecA (Escherichia coli (strain K12)) (UniProt P10408); assay: Assay to Identify E. coli SecA ATPase Inhibitors; assay type: functional; conditions: 30 µM
Sequence of Protein translocase subunit SecA (Escherichia coli (strain K12)) (P10408 whole entry): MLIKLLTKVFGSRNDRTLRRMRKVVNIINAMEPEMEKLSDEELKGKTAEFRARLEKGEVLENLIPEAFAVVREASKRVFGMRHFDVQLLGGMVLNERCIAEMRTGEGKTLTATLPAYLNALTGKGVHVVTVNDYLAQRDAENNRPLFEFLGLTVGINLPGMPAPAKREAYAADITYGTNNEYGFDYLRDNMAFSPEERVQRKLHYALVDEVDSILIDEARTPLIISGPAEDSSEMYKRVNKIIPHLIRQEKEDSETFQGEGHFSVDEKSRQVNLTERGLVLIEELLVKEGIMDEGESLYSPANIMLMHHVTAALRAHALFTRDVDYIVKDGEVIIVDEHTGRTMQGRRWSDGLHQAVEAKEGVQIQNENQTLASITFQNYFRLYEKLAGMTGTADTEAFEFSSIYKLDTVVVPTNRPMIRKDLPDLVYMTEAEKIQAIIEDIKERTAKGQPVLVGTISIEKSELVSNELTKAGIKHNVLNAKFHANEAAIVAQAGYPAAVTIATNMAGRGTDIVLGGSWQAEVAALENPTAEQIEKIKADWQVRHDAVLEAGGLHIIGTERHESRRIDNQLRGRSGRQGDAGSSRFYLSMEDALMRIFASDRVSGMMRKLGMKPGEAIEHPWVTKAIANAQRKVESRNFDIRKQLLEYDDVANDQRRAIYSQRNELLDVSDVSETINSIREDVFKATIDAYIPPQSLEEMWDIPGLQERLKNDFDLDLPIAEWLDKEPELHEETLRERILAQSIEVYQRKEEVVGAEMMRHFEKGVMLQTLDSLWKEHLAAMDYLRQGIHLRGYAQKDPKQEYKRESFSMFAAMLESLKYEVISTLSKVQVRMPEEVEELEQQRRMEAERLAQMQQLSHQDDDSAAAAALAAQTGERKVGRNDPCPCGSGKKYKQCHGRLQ

[2] = target: T1, Ubiquitin-activating enzyme e1, putative (Leishmania donovani (strain BPK282A1)) (UniProt E9BSI1); assay: Leishmania donovani Ubiquitin Activating Enzyme (LdE1); assay type: functional; conditions: 30 µM
T1 sequence (whole entry): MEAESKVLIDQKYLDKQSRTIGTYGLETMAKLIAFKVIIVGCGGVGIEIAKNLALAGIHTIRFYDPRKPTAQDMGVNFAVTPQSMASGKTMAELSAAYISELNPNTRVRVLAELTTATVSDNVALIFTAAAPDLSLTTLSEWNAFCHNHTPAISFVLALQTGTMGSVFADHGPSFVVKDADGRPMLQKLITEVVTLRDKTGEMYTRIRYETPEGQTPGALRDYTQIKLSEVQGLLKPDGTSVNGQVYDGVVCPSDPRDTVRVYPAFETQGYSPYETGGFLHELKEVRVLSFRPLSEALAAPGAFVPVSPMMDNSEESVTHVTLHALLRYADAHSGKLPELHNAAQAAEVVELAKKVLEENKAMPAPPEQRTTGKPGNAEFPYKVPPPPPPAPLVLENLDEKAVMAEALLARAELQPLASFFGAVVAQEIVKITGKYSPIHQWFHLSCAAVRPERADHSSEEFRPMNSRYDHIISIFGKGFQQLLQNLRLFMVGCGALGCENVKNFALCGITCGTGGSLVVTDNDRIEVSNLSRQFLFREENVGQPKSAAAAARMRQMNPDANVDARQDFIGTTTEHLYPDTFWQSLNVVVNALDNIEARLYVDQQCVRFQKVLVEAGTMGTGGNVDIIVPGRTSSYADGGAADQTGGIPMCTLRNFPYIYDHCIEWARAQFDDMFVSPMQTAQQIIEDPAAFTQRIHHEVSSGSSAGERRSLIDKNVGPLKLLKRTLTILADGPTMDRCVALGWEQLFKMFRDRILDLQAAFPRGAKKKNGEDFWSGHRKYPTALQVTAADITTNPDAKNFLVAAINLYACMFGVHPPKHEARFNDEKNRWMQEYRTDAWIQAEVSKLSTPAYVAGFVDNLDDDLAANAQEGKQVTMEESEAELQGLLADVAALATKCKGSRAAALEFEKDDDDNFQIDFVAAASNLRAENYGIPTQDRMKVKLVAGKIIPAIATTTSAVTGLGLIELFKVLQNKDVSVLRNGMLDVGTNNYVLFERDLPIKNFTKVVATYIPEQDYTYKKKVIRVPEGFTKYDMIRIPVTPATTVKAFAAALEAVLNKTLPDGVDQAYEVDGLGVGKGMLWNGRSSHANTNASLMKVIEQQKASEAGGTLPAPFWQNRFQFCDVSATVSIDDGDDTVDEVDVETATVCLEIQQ

[3] = target: AMP-activated protein kinase, AMPK (Homo sapiens) (UniProt P54646+O43741+P54619+Q9UGJ0+Q9Y478+Q13131+Q9UGI9); assay: AMP-dependent Kinase enzyme assay. An in vitro enzyme assay that detects ADP turnover that is directly proportional to AMPK activity. This uses naive AMPK that is activated during the assay with MK-8722; assay type: functional; conditions: 30 µM
[4] = target: Sialic acid-binding Ig-like lectin 9 (Homo sapiens) (UniProt Q9Y336); assay: Hs-Siglec9 ALPHAscreen SOP 20170721; conditions: 10 µM
Sequence of Sialic acid-binding Ig-like lectin 9 (Homo sapiens) (Q9Y336 whole entry): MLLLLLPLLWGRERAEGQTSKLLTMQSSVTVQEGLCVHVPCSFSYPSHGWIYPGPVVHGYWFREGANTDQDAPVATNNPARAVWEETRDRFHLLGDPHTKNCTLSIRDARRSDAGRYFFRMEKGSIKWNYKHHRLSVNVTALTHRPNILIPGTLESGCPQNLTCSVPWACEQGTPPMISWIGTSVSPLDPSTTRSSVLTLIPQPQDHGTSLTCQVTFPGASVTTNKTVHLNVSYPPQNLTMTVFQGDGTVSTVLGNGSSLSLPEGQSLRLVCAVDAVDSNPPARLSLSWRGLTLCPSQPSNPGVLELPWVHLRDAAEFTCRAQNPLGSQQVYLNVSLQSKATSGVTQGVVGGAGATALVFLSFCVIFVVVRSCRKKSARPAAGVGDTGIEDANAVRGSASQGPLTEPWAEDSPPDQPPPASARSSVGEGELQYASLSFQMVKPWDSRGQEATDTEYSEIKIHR

Trypanosoma cruzi = assay: Trypanosoma cruzi phosphomannomutase and mannose-1-phosphate guanylyltransferase assay; assay type: functional; conditions: 10 µM
[5] = target: T2, Arginase-2, mitochondrial (Homo sapiens) (UniProt P78540); assay: in vitro enzyme assay to detect the production of urea directly proportional to the activity of Arginase II; assay type: functional; conditions: 33.3 µM; note: in the data most compounds retested in dose-response had high values
T2 sequence (whole entry): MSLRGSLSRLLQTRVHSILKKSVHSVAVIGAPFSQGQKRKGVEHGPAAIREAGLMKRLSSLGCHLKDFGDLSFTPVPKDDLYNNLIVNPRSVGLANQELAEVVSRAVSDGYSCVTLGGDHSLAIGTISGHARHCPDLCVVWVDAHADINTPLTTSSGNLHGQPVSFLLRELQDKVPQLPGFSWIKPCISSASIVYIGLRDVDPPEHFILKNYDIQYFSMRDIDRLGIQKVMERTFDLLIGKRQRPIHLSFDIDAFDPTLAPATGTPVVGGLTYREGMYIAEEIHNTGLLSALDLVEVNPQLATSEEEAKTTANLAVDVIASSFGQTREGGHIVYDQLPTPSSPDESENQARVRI

[6] = target: T3, Proteasome subunit beta (Trypanosoma cruzi) (UniProt O96673); assay: Trypanosoma cruzi proteasome chymotrypsin-like activity (TcProtChymo) assay.; note: in the data most compounds retested in dose-response had high values; assay type: functional; conditions: 9.37 µM
T3 sequence (whole entry): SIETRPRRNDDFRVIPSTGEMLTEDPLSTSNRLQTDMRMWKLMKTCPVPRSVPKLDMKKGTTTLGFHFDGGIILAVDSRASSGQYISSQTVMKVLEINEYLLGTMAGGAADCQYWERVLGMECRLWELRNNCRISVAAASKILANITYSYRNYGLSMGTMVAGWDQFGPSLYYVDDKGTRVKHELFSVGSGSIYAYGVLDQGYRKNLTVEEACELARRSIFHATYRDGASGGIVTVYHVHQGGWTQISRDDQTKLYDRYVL

Homo sapiens = species on record: Homo sapiens; assay: To identify inhibition of the IFN signalling (Jak-Stat) pathway via expression of an eGFP reporter gene under the control of an IFN-stimulated response element (ISRE) containing MxA promoter.; assay type: functional; conditions: 30 µM
[7] = target: T4, Tyrosyl-tRNA synthetase, putative (Trypanosoma cruzi (strain CL Brener)) (UniProt Q4DSP6); assay: Trypanosoma cruzi tyrosyl tRNA synthetase (TcYRS) _High Tyrosine SOP; assay type: functional; conditions: 30 µM; note: in the data most compounds retested in dose-response had high values
T4 sequence (whole entry): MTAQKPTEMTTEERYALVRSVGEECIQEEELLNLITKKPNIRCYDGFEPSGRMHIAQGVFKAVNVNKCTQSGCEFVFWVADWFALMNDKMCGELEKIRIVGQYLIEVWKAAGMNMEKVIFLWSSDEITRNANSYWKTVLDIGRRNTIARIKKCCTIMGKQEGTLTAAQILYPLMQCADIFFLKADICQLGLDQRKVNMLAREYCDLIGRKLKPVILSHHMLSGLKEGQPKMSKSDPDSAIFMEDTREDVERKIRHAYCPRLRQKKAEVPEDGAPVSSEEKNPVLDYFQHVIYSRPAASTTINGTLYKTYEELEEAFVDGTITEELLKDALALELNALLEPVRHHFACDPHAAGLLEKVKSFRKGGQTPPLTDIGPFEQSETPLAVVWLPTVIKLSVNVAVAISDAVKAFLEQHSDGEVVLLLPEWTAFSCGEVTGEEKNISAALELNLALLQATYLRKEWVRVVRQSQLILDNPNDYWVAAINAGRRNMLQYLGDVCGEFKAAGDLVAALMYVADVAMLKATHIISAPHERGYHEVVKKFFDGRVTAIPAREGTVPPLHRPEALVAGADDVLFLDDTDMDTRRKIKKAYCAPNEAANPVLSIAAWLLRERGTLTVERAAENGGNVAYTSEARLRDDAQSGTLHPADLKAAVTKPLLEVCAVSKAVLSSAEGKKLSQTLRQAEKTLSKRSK

[8] = target: T4, Tyrosyl-tRNA synthetase, putative (Trypanosoma cruzi (strain CL Brener)); assay: Trypanosoma cruzi tyrosyl tRNA synthetase (TcYRS) SOP; assay type: functional; conditions: 30 µM
[9] = target: Chromo domain-containing protein 1 (Saccharomyces cerevisiae (strain ATCC 204508 / S288c) (Baker's yeast)) (UniProt P32657); assay: ScCHD-1 Enzyme Inhibition Assay; assay type: functional; conditions: 30 µM; note: in the data most compounds retested in dose-response had high values
Sequence of Chromo domain-containing protein 1 (Saccharomyces cerevisiae (strain ATCC 204508 / S288c) (Baker's yeast)) (P32657 whole entry, the tested form may be a part): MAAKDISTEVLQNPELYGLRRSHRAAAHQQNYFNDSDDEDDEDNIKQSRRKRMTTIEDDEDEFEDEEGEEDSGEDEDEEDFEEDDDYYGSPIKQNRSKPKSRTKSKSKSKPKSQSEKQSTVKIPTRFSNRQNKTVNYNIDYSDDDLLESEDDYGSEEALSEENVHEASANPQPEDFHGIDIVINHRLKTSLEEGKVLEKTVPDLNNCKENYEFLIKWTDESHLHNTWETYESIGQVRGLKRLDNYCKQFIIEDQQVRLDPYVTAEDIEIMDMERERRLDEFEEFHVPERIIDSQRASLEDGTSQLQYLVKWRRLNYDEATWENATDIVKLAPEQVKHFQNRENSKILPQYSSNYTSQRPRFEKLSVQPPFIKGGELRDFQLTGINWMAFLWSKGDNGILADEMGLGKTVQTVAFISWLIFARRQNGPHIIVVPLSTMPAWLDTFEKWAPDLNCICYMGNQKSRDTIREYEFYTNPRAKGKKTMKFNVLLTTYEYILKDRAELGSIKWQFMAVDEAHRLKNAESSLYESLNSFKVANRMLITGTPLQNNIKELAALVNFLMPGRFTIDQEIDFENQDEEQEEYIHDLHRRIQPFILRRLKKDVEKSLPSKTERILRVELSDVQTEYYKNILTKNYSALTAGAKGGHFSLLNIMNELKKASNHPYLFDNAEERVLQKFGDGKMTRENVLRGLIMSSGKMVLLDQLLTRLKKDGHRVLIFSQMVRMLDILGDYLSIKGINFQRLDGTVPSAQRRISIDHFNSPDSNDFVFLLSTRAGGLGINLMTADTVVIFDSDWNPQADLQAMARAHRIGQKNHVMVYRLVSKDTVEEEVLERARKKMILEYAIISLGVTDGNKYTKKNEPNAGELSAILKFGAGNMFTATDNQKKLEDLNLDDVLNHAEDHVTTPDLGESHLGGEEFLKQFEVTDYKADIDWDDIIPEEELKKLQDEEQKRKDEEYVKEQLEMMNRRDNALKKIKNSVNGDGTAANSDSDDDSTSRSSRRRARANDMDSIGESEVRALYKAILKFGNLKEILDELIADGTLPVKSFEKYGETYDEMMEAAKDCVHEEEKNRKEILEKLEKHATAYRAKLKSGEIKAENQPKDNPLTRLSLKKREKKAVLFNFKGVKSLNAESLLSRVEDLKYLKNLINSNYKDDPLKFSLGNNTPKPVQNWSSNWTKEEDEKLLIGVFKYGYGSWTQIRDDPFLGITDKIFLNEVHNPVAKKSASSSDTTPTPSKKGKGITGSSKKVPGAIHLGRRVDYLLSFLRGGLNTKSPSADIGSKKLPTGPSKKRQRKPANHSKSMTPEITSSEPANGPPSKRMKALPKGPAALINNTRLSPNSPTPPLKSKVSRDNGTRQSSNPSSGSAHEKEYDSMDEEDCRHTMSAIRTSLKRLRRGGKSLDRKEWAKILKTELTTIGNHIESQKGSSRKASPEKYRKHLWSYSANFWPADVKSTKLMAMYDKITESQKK

SMILES | Percent Effect [1] [%] | Percent Effect [2] [%] | Percent Effect [3] [%] | Percent Effect [4] [%] | Percent Effect (Trypanosoma cruzi) [%] | Percent Effect [5] [%] | Percent Effect [6] [%] | Percent Effect (Homo sapiens) [%] | Percent Effect [7] [%] | Percent Effect [8] [%] | Percent Effect [9] [%]
COC(=O)c1cccn1C1CCN(C(=O)c2cn[nH]c2C)CC1 | -3.48 | 10.4 | 0.41 | 9.63 | 4.31 | 0.356 | 8.11 | 21 | 6.8 | 19.5 | -9.12
CCn1cc(NC(=O)C2CCN(Cc3noc(C(C)C)n3)CC2)cn1 | -2.1 | 8.86 | 0.341 | 3.03 | -1.74 | -0.645 | 10.3 | 8.77 | 9.38 | 22.8 | -19.2
CC(=O)NCC1CCN(CC2CCOc3ccccc3C2)CC1 (stereo not given) | -1.44 | 15.3 | -4.21 | 14 | 1.85 | 9.27 | 13.2 | -5.31 | 4.21 | 15.4 | -2.81
CC[C@@]1(O)CCN(C(=O)c2ccc(SC)cc2)C[C@H]1O | -4.3 | 4.17 | 0.43 | 1.71 | 6.9 | -0.442 | 10.9 | 3.45 | 4.21 | 5.13 | -3.41
CN(C)c1cc(CNC(=O)c2ccc(F)cc2F)ccn1 | -4.79 | 28.6 | -1.46 | 10.4 | 5.62 | -1.78 | 8.11 | 8.43 | 5.83 | 24.4 | -9.26
COCCNC(=O)C1(c2ccccc2C)CCOCC1 | -6.97 | 2.7 | -2.99 | -1.02 | -5 | 4.81 | 0.18 | 13.2 | 0.493 | -6.17 | -1.03
Cc1cccnc1CNc1cc(N2CCCC2CO)ncn1 (stereo not given) | -2.07 | 2.6 | -9.88 | 14.4 | 2.25 | -3.56 | 8.11 | 11.7 | 2.91 | 9.76 | -6.83
Cc1ncoc1C(=O)N1C[C@H]2CCC[C@@]2(COCC2CCOCC2)C1 | -3.5 | 0 | 4.71 | -0.295 | 1.66 | 1.59 | 22.3 | -6.69 | 2.16 | 7.69 | 5.48
COc1cccc(CCC(=O)N2CCCCC2Cn2cccn2)c1 (stereo not given) | -4.9 | 7.79 | 6.53 | 2.3 | 1.47 | 1.9 | 3.31 | 9.7 | 0.952 | 2.35 | -13.2
Cc1cnc2c(S(=O)(=O)NCC3CCS(=O)(=O)C3)cccc2c1 (stereo not given) | -3.39 | 21.1 | -0.0656 | -5 | 6.26 | 3.24 | 16.8 | 7.48 | 7.39 | 23.5 | -10.9
c1ccc2cc(OCCN3CCOC(Cn4cncn4)C3)ccc2c1 (stereo not given) | -4.49 | 6.33 | -0.381 | 14 | 2.77 | -1.5 | 10.3 | 5.72 | 4.17 | 10.1 | -6.36
Cc1ccc(-c2ncc(C(=O)NCCNC(=O)C(C)C)s2)c(C)c1 | -2.93 | 5.41 | -5.86 | -1.89 | -3.87 | -2 | 2.52 | 15.8 | 4.43 | 11.1 | -8.7
Cc1nc(COCc2cnc3n2CCN(CC2CCC2)C3C)cs1 (stereo not given) | -1.98 | -2.67 | -6.08 | 4.28 | 8.11 | -56.8 | 12.7 | -20.7 | -1.04 | 7.5 | -4.06
Cc1cnccc1N1CCCN(C(=O)CCCc2cn[nH]c2)CC1 | -2.89 | 11 | -5.34 | 18.3 | 3.92 | -1.36 | -1.06 | 4.4 | 1.07 | 7.5 | -3.49
O=C(c1cnn(-c2ccccc2F)c1)N1CCN(CCO)CC1 | -0.313 | 2.67 | -3.7 | 3.26 | 5.36 | 16.1 | 0.698 | -20 | -0.546 | 3.7 | -1.23
Cn1nc2c(cc1=O)CN(Cc1coc(-c3cccs3)n1)CC2 | 0.447 | 16.2 | -166 | 5.69 | 4.81 | 0.802 | -1.26 | -8.71 | -2.46 | 3.7 | -4.95
O=C(CCc1cscn1)NS(=O)(=O)c1ccc2ccccc2c1 | -4.59 | 1.39 | -10.1 | 23.9 | 3.4 | 4.42 | 0.877 | 0.282 | 8.42 | 5.13 | -4.15
Cc1ccccc1[C@@H]1CN(C(=O)c2ccc3[nH]nnc3c2)C[C@H]1C(=O)O | -4.25 | -11 | 4.06 | 1.72 | -5.75 | 0.399 | 8.65 | 2.78 | 3.12 | 3.7 | 2.93
Cc1cc2nc(SCC(=O)N3CCOCC3)n(CC(C)C)c(=O)c2[nH]1 | 2.16 | 13.2 | 2.03 | -4.31 | -4.77 | 11.8 | 18.3 | -10.6 | -1.06 | 10.4 | -2.79
Cc1noc(C(C)N2CCN(CCCN3CCCC3=O)CC2)n1 (stereo not given) | -1.22 | 21.6 | 32.3 | 1.61 | 1.23 | -8.02 | 19.5 | 9.12 | 7.39 | 23.5 | -15.8
